Data published in the supplement of paper PMC11219838.

What follows are compounds tested on Caenorhabditis elegans L1 (N2) (assay: survival and reproduction score of C. elegans L1 (0: 0-10 living worms, 1: 11-20, 2: 21-50, 3: >50, 4: overgrown) (score 0-4); higher = more worms, less nematicidal, active = 1 or less; extreme values may be limits of the assay). Conditions: 60 µM; 6 days; temperature: 20 °C.
Procedure, shortened: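 Worm survival and reproduction were recorded as an ordinal score of living worms per well, read under a dissection microscope. Each 96-well well held about 20 synchronized C. elegans N2 L1s with E. coli HB101 in liquid NGM and compound at 60 µM final (0.6% v/v DMSO), sealed and shaken at 200 rpm, 20 °C, for 6 days. Scores ranged from 0 (0–10 worms) to 4 (overgrown, starved) and were the mean of two biological replicates.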

SMILES	survival and reproduction score
COc1ccc(-c2noc(C34CC5CC(CC(C5)C3)C4)n2)cc1	4 (inactive)
O=C(CSc1nnc(-c2ccccc2)o1)Nc1cccc(C(F)(F)F)c1	4 (inactive)
CCOc1ccc(-c2nc(-c3ccccc3C)no2)cc1	4 (inactive)
CCCC(=O)Nc1ccccc1-c1nc(-c2ccccn2)no1	4 (inactive)
Fc1ccc(-c2noc(-c3ccc(F)cc3)n2)cc1	0 (active)
Clc1ccccc1OCc1nc(-c2cccs2)no1	4 (inactive)
COC(=O)c1ccc(CSc2nnc(-c3ccc(OC)cc3)o2)cc1	4 (inactive)
CCNC(=O)c1ccccc1-c1nc(-c2ccccc2)no1	4 (inactive)
COc1ccccc1-c1nnc(SCC(=O)Nc2ccccc2Cl)o1	4 (inactive)
COc1ccc(Cl)cc1-c1noc(-c2ccc(Cl)cc2)n1	4 (inactive)
CC(C)(Oc1ccc(Cl)cc1)c1nc(-c2ccncc2)no1	0.5 (active)
c1ccc(-c2noc(COc3cccc4ccccc34)n2)nc1	4 (inactive)
CCCCSc1nnc(-c2ccc(Br)cc2)o1	0 (active)
COc1ccc(-c2noc(-c3cccc(F)c3)n2)cc1	4 (inactive)
Cc1cccc(-c2noc(C3CCCCC3)n2)c1	3.5 (inactive)
Cc1cc(OCc2nc(-c3ccccc3)no2)cc(C)c1Cl	4 (inactive)
COc1ccc(OC(C)c2nc(-c3ccccn3)no2)cc1 (stereo not drawn)	4 (inactive)
O=C(CSc1nnc(-c2ccccc2)o1)Nc1ccccc1F	4 (inactive)
COc1ccc(-c2noc(COc3ccc(C)c(C)c3)n2)cc1	4 (inactive)

SMILES	survival and reproduction score
N#Cc1ccc(CSc2nnc(-c3ccccc3)o2)cc1	4 (inactive)
Cc1cccc(-c2noc(-c3cc(Cl)ccc3Cl)n2)c1	2 (inactive)
Brc1ccc(-c2noc(-c3ccco3)n2)cc1	0 (active)
COc1ccccc1-c1nnc(SCC(=O)Nc2ccc(C)cc2)o1	4 (inactive)
CCOc1nc(-c2ccc(C)cc2)ccc1-c1noc(CC)n1	4 (inactive)
Brc1ccc(OCc2nc(-c3cccs3)no2)cc1	4 (inactive)
Clc1ccc(-c2nc(-c3ccncc3)no2)c(Cl)c1	2 (inactive)
O=C(CSc1nnc(-c2ccccc2)o1)Nc1ccc(Br)cc1F	4 (inactive)
O=C(CSc1nnc(-c2ccccc2)o1)NC1CC2CCC1C2 (stereo not drawn)	4 (inactive)
O=C(CSc1nnc(-c2ccc(Br)cc2)o1)OCc1ccccc1	4 (inactive)
Clc1ccc(OCc2ccccc2)c(-c2nc(-c3cccnc3)no2)c1	4 (inactive)
COc1nc(-c2ccccc2)ccc1-c1noc(-c2ccccc2C)n1	4 (inactive)
COc1ccccc1-c1noc(-c2ccc(C(C)(C)C)cc2)n1	4 (inactive)
COc1ccc(-c2noc(COc3ccc(Cl)cc3Cl)n2)cc1	4 (inactive)
COc1cccc(-c2noc(COc3cccc(C)c3C)n2)c1	2 (inactive)
COc1ccc(-c2noc(COc3ccc(C(C)(C)C)cc3Br)n2)cc1	4 (inactive)
CCOc1ccc(-c2nc(-c3cccnc3)no2)cc1OCC	4 (inactive)
Cc1nnc(CSc2nnc(-c3ccc(Cl)cc3)o2)o1	4 (inactive)
COc1cccc(-c2nc(-c3ccc(Cl)cc3)no2)c1	4 (inactive)
